Laboratory results published in PubChem BioAssay (Tox21).
Inconclusive results are not listed. Active and inactive are the calls of the source. Unless noted, the call rests on the fitted dose curve; in most records, active means well fitted curve in the direction sought with a large enough effect in the repeat runs; inconclusive means weak or mixed curves; inactive means no such curve, though single readings can be large; an effect the other way counts as inactive or inconclusive.

Assays:
[1] = qHTS assay to identify small molecule agonists of the peroxisome proliferator-activated receptor delta (PPARd) signaling pathway - cell viability counter screen (AID 743211); further: nearly all actives have a fitted effect of over 55% in size; further: potency means the concentration at half of the fitted maximal effect
Procedure, shortened: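 In the same wells used for beta-lactamase reporter measurement, cytotoxicity is scored by CellTiter-Glo. HEK293H PPARd-bla cells receive compound for 17 h at 37C following a 5 h settling period.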

[2] = molecular target: Peroxisome proliferator-activated receptor delta (Homo sapiens) (UniProt Q03181); experiment: qHTS assay to identify small molecule agonists of the peroxisome proliferator-activated receptor delta (PPARd) signaling pathway (AID 743212; calls by dose curve; further: potency means the concentration at half of the fitted maximal effect)
Procedure, shortened: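 Quantitative high-throughput agonist screen in a HEK293H beta-lactamase reporter line under UAS control. Compounds in DMSO, at 37 C. Fluorescence read after 2 h with FRET substrate at room temperature.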

[3] = qHTS assay to identify small molecule antagonists of the peroxisome proliferator-activated receptor delta (PPARd) signaling pathway - cell viability counter screen (AID 743213); further: nearly all actives have a fitted effect of over 50% in size
Procedure, shortened: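 Agonist-stimulated (L165041, 300 nM final) HEK293H PPARd UAS-bla cells are exposed to compounds for 17 h at 37 C, and ATP-based luminescence (CellTiter-Glo) from the same wells reports cytotoxicity.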

[4] = molecular target: Peroxisome proliferator-activated receptor delta (Homo sapiens) (UniProt Q03181); experiment: qHTS assay to identify small molecule antagonists of the peroxisome proliferator-activated receptor delta (PPARd) signaling pathway (AID 743215; active means well fitted inhibition curve with a large enough effect in the signal ratio in the repeat runs, not every such curve was filed as active; the % refers to the signal ratio; further: series mostly up to about 62 µM)
Procedure, shortened: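 Inhibition of L165041-driven (300 nM final) PPARd signaling is scored in HEK293H UAS-bla cells. Exposure lasts 17 h at 37 C; beta-lactamase activity is then read by FRET substrate fluorescence after 2 h at room temperature.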

[5] = qHTS assay to identify small molecule agonists of the farnesoid-X-receptor (FXR) signaling pathway - cell viability counter screen (AID 743218); further: nearly all actives have a fitted effect of over 45% in size; further: potency means the concentration at half of the fitted maximal effect
Procedure, shortened: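 Cytotoxicity counter-screen run in parallel, same wells: FXR-UAS-bla HEK 293T cells dosed 16 h at 37 C, viability read by CellTiter-Glo luminescence after 30 min at room temperature.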

[6] = qHTS assay to identify small molecule antagonists of the farnesoid-X-receptor (FXR) signaling pathway - cell viability counter screen (AID 743221; active means well fitted cell-killing curve with a large enough effect in the repeat runs, not every such curve was filed as active; further: nearly all actives have a fitted effect of over 50% in size)
Procedure, shortened: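 Here viability was scored by luminescence after CellTiter-Glo addition to wells already read for beta-lactamase. Prior treatment: compound plus CDCA (50 uM final), 16 h, 37 C, HEK 293T FXR-bla cells.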

[7] = molecular target: Vitamin D3 receptor (Homo sapiens) (UniProt P11473); experiment: qHTS assay to identify small molecule agonists of the vitamin D receptor (VDR) signaling pathway (AID 743222; calls by dose curve)
Procedure, shortened: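 Quantitative HTS agonist-mode screen: compounds in DMSO were pin-transferred onto VDR-bla cells and incubated 16 h at 37C, 5% CO2. Reporter activity was detected with LiveBLAzer B/G FRET substrate after 2 h at room temperature.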

[8] = qHTS assay to identify small molecule agonists of the vitamin D receptor (VDR) signaling pathway - cell viability counter screen (AID 743224); further: series mostly up to about 63 µM; nearly all actives have a fitted effect of over 50% in size
Procedure, shortened: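 Viability is measured in the same wells as the VDR-bla reporter assay: after 16 h compound treatment and 2 h substrate loading, CellTiter-Glo is added and luminescence read 30 min later.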

[9] = qHTS assay to identify small molecule antagonists of the vitamin D receptor (VDR) signaling pathway - cell viability counter screen (AID 743225); further: nearly all actives have a fitted effect of over 50% in size
Procedure, shortened: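 Compounds were pinned onto VDR-bla HEK 293T cells together with 1-alpha,25-dihydroxyvitamin D3 at 3 nM final. After 16 h at 37C and 5% CO2 plus the reporter readout, cell viability was measured by CellTiter-Glo luminescence (30 min, room temperature).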

[10] = qHTS assay to identify small molecule agonists of the NFkB signaling pathway - cell viability counter screen (AID 1159515; calls by dose curve; further: series mostly up to about 61 µM; nearly all actives have a fitted effect of over 55% in size)
Procedure, shortened: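 Multiplexed viability readout: after the 5 hr compound exposure and 1.5 hr FRET substrate step, CellTiter-Glo reagent went into the same NFkB-bla ME-180 wells; ATP luminescence was measured after 30 min at room temperature.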

[11] = qHTS assay to identify small molecule agonists of the endoplasmic reticulum stress response signaling pathway - cell viability counter screen (AID 1159517; calls by dose curve)
Procedure, shortened: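 Counter-screen wells were identical to the reporter wells. Cells were plated at 1,500 per well and dosed for 5 hr, then read for luminescence 30 min after CellTiter-Glo addition.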

[12] = qHTS assay to identify small molecule antagonists of the retinoid-related orphan receptor gamma (ROR-gamma) signaling pathway - cell viability counter screen (AID 1159520); further: nearly all actives have a fitted effect of over 50% in size
Procedure, shortened: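 Tet-on ROR gamma CHO cells were given compounds for 2 hr, then doxycycline hyclate at 1 uM final, and incubated 16 hr at 37 C. Viability was measured as ATP content by CellTiter-Glo luminescence.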

[13] = molecular target: Nuclear receptor ROR-gamma (Homo sapiens) (UniProt P51449); experiment: qHTS assay to identify small molecule antagonists of the retinoid-related orphan receptor gamma (ROR-gamma) signaling pathway (AID 1159521; further: nearly all actives have a fitted effect of over 50% in size; further: potency means the concentration at half of the fitted maximal effect)
Procedure, shortened: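 Test compounds were applied to Tet-on RORγ CHO cells 2 h ahead of doxycycline hyclate (1 uM final). Luciferase reporter activity was quantified by luminescence after 16 h at 37 C and 5% CO2.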

[14] = qHTS assay to identify small molecule agonists of the AP-1 signaling pathway (AID 1159526; calls by dose curve)
[15] = molecular target: Bile acid receptor (Homo sapiens) (UniProt Q96RI1); experiment: qHTS assay to identify small molecule antagonists of the farnesoid-X-receptor (FXR) signaling pathway (AID 743217; active means well fitted inhibition curve with a large enough effect in the signal ratio in the repeat runs, not every such curve was filed as active; the % refers to the signal ratio)
Procedure, shortened: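 Antagonist mode against 50 uM (final) chenodeoxycholic acid stimulation in FXR-bla HEK 293T cells, 16 h at 37 °C. Inhibition detected as reduced beta-lactamase activity via LiveBLAzer B/G FRET fluorescence after 2 h at room temperature.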

[16] = qHTS assay to identify small molecule agonists of the endoplasmic reticulum stress response signaling pathway (AID 1159516; active means well fitted activation curve with a large enough effect in the signal ratio in the repeat runs, not every such curve was filed as active; the % refers to the signal ratio)
Procedure, shortened: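 Tox21 10K library screened in quantitative HTS format on ESRE-bla HeLa cells, a beta-lactamase reporter under ER stress response element control; 5 hr treatment, FRET read.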

[17] = qHTS assay to identify small molecule agonists of the AP-1 signaling pathway - cell viability counter screen (AID 1159525; calls by dose curve; further: nearly all actives have a fitted effect of over 55% in size)
Procedure, shortened: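 AP-1-bla ME-180 cells in Opti-MEM with 0.5% dialyzed FBS, compound exposure 5 h at 37 C in 15-point titration. Viability read in the same wells as ATP content by CellTiter-Glo luminescence, normalised to tetra-n-octylammonium bromide and DMSO controls.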

[18] = molecular target: Vitamin D3 receptor (Homo sapiens) (UniProt P11473); experiment: qHTS assay to identify small molecule antagonists of the vitamin D receptor (VDR) signaling pathway (AID 743223; active means well fitted inhibition curve with a large enough effect in the signal ratio in the repeat runs, not every such curve was filed as active; the % refers to the signal ratio; further: potency means the concentration at half of the fitted maximal effect)
Procedure, shortened: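 Inhibition of agonist-driven VDR signalling is scored in VDR-bla cells: 3 nM final 1alpha,25-dihydroxyvitamin D3 plus compound, 16 h at 37C, then beta-lactamase detection by FRET substrate fluorescence after 2 h.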

[19] = molecular target: Bile acid receptor (Homo sapiens) (UniProt Q96RI1); experiment: qHTS assay to identify small molecule agonists of the farnesoid-X-receptor (FXR) signaling pathway (AID 743220; active means well fitted activation curve with a large enough effect in the signal ratio in the repeat runs, not every such curve was filed as active; the % refers to the signal ratio)
Procedure, shortened: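 Beta-lactamase reporter under UAS control in GeneBLAzer FXR HEK 293T cells (5000/well) measured with LiveBLAzer FRET substrate after 2 h at room temperature. Compound exposure lasted 16 h at 37C.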

Measured: Potency

Sequence of Peroxisome proliferator-activated receptor delta (Homo sapiens) (Q03181 whole entry, looked up): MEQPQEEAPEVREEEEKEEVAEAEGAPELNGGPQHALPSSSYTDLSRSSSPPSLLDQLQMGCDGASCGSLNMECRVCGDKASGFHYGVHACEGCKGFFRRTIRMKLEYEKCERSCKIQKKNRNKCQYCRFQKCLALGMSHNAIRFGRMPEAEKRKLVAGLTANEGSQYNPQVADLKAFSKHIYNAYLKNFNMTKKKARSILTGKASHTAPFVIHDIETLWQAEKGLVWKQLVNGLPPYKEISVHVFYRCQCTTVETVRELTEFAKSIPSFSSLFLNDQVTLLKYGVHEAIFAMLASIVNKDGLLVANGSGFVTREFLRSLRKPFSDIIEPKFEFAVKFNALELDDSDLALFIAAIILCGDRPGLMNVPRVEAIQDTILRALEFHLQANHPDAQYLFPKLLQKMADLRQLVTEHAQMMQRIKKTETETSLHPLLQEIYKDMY
Sequence of Vitamin D3 receptor (Homo sapiens) (P11473 whole entry, looked up): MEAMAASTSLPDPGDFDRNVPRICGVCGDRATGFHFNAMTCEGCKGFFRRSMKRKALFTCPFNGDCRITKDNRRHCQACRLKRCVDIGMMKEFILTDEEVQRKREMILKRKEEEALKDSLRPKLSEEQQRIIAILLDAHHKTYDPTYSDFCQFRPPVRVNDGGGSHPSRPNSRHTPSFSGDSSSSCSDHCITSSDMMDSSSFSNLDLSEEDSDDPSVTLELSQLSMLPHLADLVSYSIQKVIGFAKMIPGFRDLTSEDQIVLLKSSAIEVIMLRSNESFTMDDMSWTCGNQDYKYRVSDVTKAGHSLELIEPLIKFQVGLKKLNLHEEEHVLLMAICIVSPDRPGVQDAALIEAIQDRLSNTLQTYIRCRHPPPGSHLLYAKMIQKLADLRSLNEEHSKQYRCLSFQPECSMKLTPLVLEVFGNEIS
Sequence of Bile acid receptor (Homo sapiens) (Q96RI1 whole entry, looked up): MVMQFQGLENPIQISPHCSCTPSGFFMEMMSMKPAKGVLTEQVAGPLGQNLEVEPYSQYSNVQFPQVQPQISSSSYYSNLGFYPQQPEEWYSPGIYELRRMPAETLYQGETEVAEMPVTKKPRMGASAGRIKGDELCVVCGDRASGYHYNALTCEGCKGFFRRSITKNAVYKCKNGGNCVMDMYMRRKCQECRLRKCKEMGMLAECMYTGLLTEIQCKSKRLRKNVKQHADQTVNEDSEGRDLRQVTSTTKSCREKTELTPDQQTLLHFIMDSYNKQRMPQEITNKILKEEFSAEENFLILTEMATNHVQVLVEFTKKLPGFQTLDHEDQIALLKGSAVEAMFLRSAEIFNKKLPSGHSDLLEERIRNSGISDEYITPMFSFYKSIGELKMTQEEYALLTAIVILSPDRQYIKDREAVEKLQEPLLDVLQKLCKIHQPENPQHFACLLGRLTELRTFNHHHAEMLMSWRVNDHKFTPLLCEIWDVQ

Nc1cccc2c1CN(C1CCC(=O)NC1=O)C2=O (configuration not stated)
not listed: [15] | [16] | [17] | [18] | [19]
inactive: all other assays above

CCOc1cccc(-n2cc(C(=O)N3CCN(c4cc(C(=O)O)c5ccccc5c4)CC3)nc2-c2ccc(C)cc2)c1
inactive: [4] | [15] | [6] | [10] | [11]
active: [1] 37.1 µM | [5] 46.7 µM

COc1ncnc(NS(=O)(=O)c2ccc(N)cc2)c1OC
not listed: [10] | [15] | [18] | [19]
inactive: all other assays above

O=C1c2ccccc2C(=O)C1c1nc2ccccc2c(Br)c1O
not listed: [9] | [14] | [15] | [16] | [19]
inactive: all other assays above

CN1C(=O)OC(C)(C)C1=O
not listed: [7] | [10] | [15] | [18] | [19]
inactive: all other assays above

NCCNCCO
not listed: [4] | [9] | [10] | [19]
inactive: all other assays above

CN1CCCN=C1COC(=O)C(O)(c1ccccc1)C1CCCCC1 (configuration not stated)
not listed: [1] | [3] | [5] | [7] | [10] | [13] | [18]
inactive: all other assays above

CC(C)Nc1cccnc1N1CCN(C(=O)c2cc3cc(NS(C)(=O)=O)ccc3[nH]2)CC1
not listed: [2] | [4] | [5] | [10] | [13] | [19]
inactive: all other assays above

CCC1CO1 (configuration not stated)
not listed: [4] | [7] | [10]
inactive: all other assays above

C(=C\c1ccccc1)/c1ccccc1
not listed: [5] | [10] | [11] | [13] | [19]
inactive: all other assays above

CCCCCCCCN
not listed: [7] | [11] | [13] | [15] | [16] | [17] | [19]
inactive: all other assays above

CC1(C)O[C@@H]2C[C@H]3[C@@H]4C[C@H](F)C5=CC(=O)C=C[C@]5(C)[C@H]4[C@@H](O)C[C@]3(C)[C@]2(C(=O)CO)O1
not listed: [5] | [7] | [13] | [14] | [16] | [18] | [19]
inactive: all other assays above

COC(=O)CCS
not listed: [4] | [10] | [15] | [16] | [19]
inactive: all other assays above

O=c1cc(-c2ccccc2)oc2cc(O)cc(O)c12
inactive: [1] | [3] | [6] | [8] | [9] | [16] | [11] | [12] | [17]

CCCC(=O)C(=O)O
not listed: [7] | [10] | [15] | [18] | [19]
inactive: all other assays above

O=[N+]([O-])c1cc(C2CCCCC2)c(O)c([N+](=O)[O-])c1
active: [13] 4.31 µM
inactive: [5] | [6] | [16] | [11] | [17]

Oc1c(I)cc(I)c2cccnc12
inactive: [1] | [2] | [3] | [15] | [5] | [6] | [11] | [12]
active: [18] 21.3 µM

COc1ccc(OC(=O)N(CC(=O)O)Cc2ccc(OCCc3nc(-c4ccccc4)oc3C)cc2)cc1
active: [2] 8.41 µM
not listed: [7] | [13] | [16] | [19]
inactive: all other assays above

c1ccc2c(c1)CCc1ccccc1N2
not listed: [5] | [7] | [10] | [14] | [15] | [18] | [19]
inactive: all other assays above
